{"source": "PubChem BioAssay (NCATS)", "note": "Records with an inconclusive call do not appear. Entries that show only a call come without a potency. The source made the active and inactive calls. Calls follow the shape of the dose curve; as a rule, active = well fitted cell-killing curve with a large enough effect; inconclusive = small, poorly fitted or top-dose-only effect, or effect the other way; inactive = no such curve, though single readings can be large or run the other way. Potency is read from the fitted curve at half-maximal effect.", "data": [{"experiment": "qHTS of pediatric cancer cell lines to identify multiple opportunities for drug repurposing: Confirmatory screen for OHS-50 cells (AID 1347128);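 also: compound exposure lasted 48 h at 37 degrees C; nearly all actives have a fitted effect of over 55% in size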", "details": "OHS-50 osteosarcoma cells viability; series mostly up to 45.9 µM", "summary_of_the_method": "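Viability after 48 h compound treatment at 37C, 500-1,000 cells/well, read as ATP luminescence with CellTiter-Glo. Primary screens used 11-point (MIPE, 0.78 nM-46 µM) or 8-point (NPC, 0.59 nM-46 µM) final concentrations; follow-up screens used 11-point dilutions.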", "values": [{"smiles": "CC(S)C(=O)NCC(=O)O", "note": "(stereo unspecified)", "Potency": "inactive"}, {"smiles": "Nc1ccn([C@@H]2O[C@H](CO)[C@@H](O)C2O)c(=O)n1", "note": "(stereo partly specified)", "Potency": "inactive"}, {"smiles": "CS(=O)(=O)OCCCCOS(C)(=O)=O", "Potency": "inactive"}, {"smiles": "Nc1ncn([C@H]2C[C@H](O)[C@@H](CO)O2)c(=O)n1", "Potency": "inactive"}, {"smiles": "c1cnc2cc3c(cc2n1)C1CNCC3C1", "Potency": "inactive"}, {"smiles": "C[C@]12CCC(=O)C=C1CC[C@@H]1[C@H]2[C@@H](O)C[C@@]2(C)[C@H]1CC[C@]2(O)C(=O)CO", "Potency": "inactive"}, {"smiles": "CC(C)C[C@H](NC(=O)[C@H](Cc1ccccc1)NC(=O)c1cnccn1)B(O)O", "Potency": "73.7 nM (active)"}, {"smiles": "Oc1ccc(-c2nc(-c3ccc(F)cc3)c(-c3ccncc3)[nH]2)cc1", "Potency": "3690 nM (active)"}, {"smiles": "O=C(CCc1ccc(O)cc1)c1c(O)cc(O)cc1O", "Potency": "inactive"}, {"smiles": "O=C1c2c(O)cc(O)cc2OC(c2ccc(O)c(O)c2)C1O", "note": "(stereo unspecified)", "Potency": "inactive"}, {"smiles": "CCCCc1ccc2nc(NC(=O)OC)[nH]c2c1", "Potency": "329 nM (active)"}, {"smiles": "CCN(CCO)CCCC(C)Nc1ccnc2cc(Cl)ccc12", "note": "(stereo unspecified)", "Potency": "inactive"}, {"smiles": "C=C(c1ccc(C(=O)O)cc1)c1cc2c(cc1C)C(C)(C)CCC2(C)C", "Potency": "inactive"}, {"smiles": "CN(C)c1ccc(O)c2c1C[C@H]1C[C@H]3[C@H](N(C)C)C(=O)C(C(N)=O)=C(O)[C@@]3(O)C(=O)C1=C2O", "Potency": "inactive"}, {"smiles": "CN(C)c1ccc2nc3ccc(=[N+](C)C)cc-3sc2c1", "Potency": "8270 nM (active)"}, {"smiles": "Nc1nc(OCc2ccccc2)c2[nH]cnc2n1", "Potency": "inactive"}, {"smiles": "CCN(CC)CCOc1ccc(Nc2ncc3cc(-c4c(Cl)cccc4Cl)c(=O)n(C)c3n2)cc1", "Potency": "1310 nM (active)"}, {"smiles": "Clc1ccc(C(Cn2ccnc2)OCc2ccsc2Cl)c(Cl)c1", "note": "(stereo unspecified)", "Potency": "11700 nM (active)"}, {"smiles": "Cc1nc(Nc2ncc(C(=O)Nc3c(C)cccc3Cl)s2)cc(N2CCN(CCO)CC2)n1", "Potency": "inactive"}, {"smiles": "CC(=O)O[C@H]1C(=O)[C@@]2(C)C([C@H](OC(=O)c3ccccc3)[C@]3(O)C[C@H](OC(=O)[C@H](O)[C@@H](NC(=O)c4ccccc4)c4ccccc4)C(C)=C1C3(C)C)[C@]1(OC(C)=O)CO[C@@H]1C[C@@H]2O", "note": "(stereo partly specified)", "Potency": "20.8 nM (active)"}, {"smiles": "CCOc1cc(CC(=O)N[C@@H](CC(C)C)c2ccccc2N2CCCCC2)ccc1C(=O)O", "Potency": "inactive"}]}]}
